The campaign covered roughly 1,400 compounds. About 560 (40%) were called active. So high a share suggests a set chosen from earlier hits. Some of the results follow. Values without a mark were called inactive.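 Rule for the calls: active = mean inhibition over duplicate tests at 10 µM above 50%; inactive = the rest.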
Test: ASC/caspase-1 reporter retest in S. cerevisiae at one dose, specificity check for NALP1 project (AID 488857)
Conditions: S. cerevisiae ASC/Caspase-1, beta-galactosidase luminescence, 24 h; at 10 µM; hits give high values

SMILES	inhibition
CC[n+]1c(/C=C/N(C)c2ccccc2)n(-c2ccccc2)c2ccc(-c3nc4ccccc4s3)cc21	64.5% (active)
NC(C(=O)O)C1CC(Cl)=NO1 (centres undefined)	59.1% (active)
O=S(=O)(Nc1ccc(-n2cccc2)cc1)c1ccc(Cl)cc1Cl	37.6%
O=C(Nc1ccc(Nc2ccccc2)cc1)C(Cl)Cl	76.3% (active)
C1CCC(C(CC2CCCCN2)C2CCCCC2)CC1 (centres undefined)	39.9%
Cc1ccc(C(=O)/C=C/c2ccc3c(c2)OCO3)o1	32.1%
Cc1ccccc1-c1ccc(C(=O)Nc2cccc(F)c2)o1	56.5% (active)
COc1ccc(N2CCN(CCNC(=O)Nc3ccc(Cl)cc3)CC2)cc1	39.5%
N#CC(C#N)=c1ccc2c(c1)N1C3=C(CCCC3)CC3CCCCC31N=2 (centres undefined)	8.35%
CS(=O)(=O)N(CC(=O)Nc1ccccc1Sc1ccccc1)C1CCCCC1	19.4%
CCN1CCN(Cc2cccc(Oc3ccccc3)c2)CC1	40%
CCN1/C(=C/C=C/C=C/c2sc3ccccc3[n+]2CC)Sc2ccccc21	41%
N#Cc1cnn(-c2ncnc3sc4c(c23)CCCC4)c1N	37.2%
Cc1cccc2sc(N(CCCN(C)C)C(=O)CCS(=O)(=O)c3ccccc3)nc12	71.3% (active)
Cc1ccc(N2C(=N)/C(=C3/Nc4ccccc4S3)C(c3ccccc3)C2=O)cc1 (centres undefined)	38.5%
Cc1cc(C)c(S(=O)(=O)N(CC(=O)O)CC(=O)O)c(C)c1	46%
Cc1cccc(OC(=O)c2cn(C)nc2C(F)(F)F)c1C	50.9% (active)
Cc1cc(C(C)(C)C)cc(C)c1S(=O)(=O)N1CC(=O)Nc2ccccc21	50.1% (active)
Cc1ccc2nc(N(CCCN(C)C)C(=O)CCc3ccccc3)sc2c1	54.9% (active)
Cc1cccc(NCc2nc3ccccc3n2C)c1	74% (active)
O=C(/C=C/c1ccccc1)N1CCC(c2ccccc2)C1 (centres undefined)	62.6% (active)
CC(=O)c1c(C)oc2c1C(=O)c1ccccc1C2=O	74.2% (active)
O=C(NC(N1CCOCC1)C(Cl)(Cl)Cl)c1ccc(Br)cc1 (centres undefined)	-14.2%
COc1cc(C2Nc3ccccc3C(=O)N2c2ccccc2)ccc1O (centres undefined)	15.1%
CCOc1ccc(S(=O)(=O)N2c3ccccc3CC2C)cc1 (centres undefined)	52.7% (active)
CC1=NNC(=O)/C1=C\c1cn(-c2ccccc2)nc1-c1cccs1	89.6% (active)

SMILES	inhibition
O=[N+]([O-])c1ccc(N2CCCCC2)cc1	39.5%
O=C(Cc1ccc([N+](=O)[O-])cc1)c1ccc(O)cc1O	49.1%
COc1cc(OC)c(-c2nnc(-c3ccc(OC)c(OC)c3OC)o2)cc1OC	31%
CCN(CC)S(=O)(=O)c1cccc(C(=O)N[C@H](C(=O)O)C(C)C)c1	45.6%
CN(C)c1ccc(/C=C/c2ccc3ccccc3[n+]2C)cc1	96.8% (active)
COc1ccc2cc(/C=N/O)c(Cl)nc2c1	55% (active)
CCOc1ccccc1C(=O)Nc1cnn(Cc2ccc(F)cc2)c1	61.2% (active)
O=C(NCc1cccs1)c1csc2ccccc12	57.2% (active)
CCCOc1ccc(C(=O)NC(C)C(=O)O)cc1 (centres undefined)	40.4%
Cc1nc2ccc(NC(=O)c3cc([N+](=O)[O-])cc([N+](=O)[O-])c3Cl)cc2s1	42.2%
CCN(CC)S(=O)(=O)c1ccc2oc(C(=O)NC3CCCc4ccccc43)c(C)c2c1 (centres undefined)	23.3%
CN1CCc2cccc3c2[C@H]1Cc1ccc(O)c(O)c1-3	50.5% (active)
CC(C)(C)c1ccc(COn2c(=O)c(-c3ccco3)[n+]([O-])c3ccccc32)cc1	39.7%
CC1=C(C(=O)Nc2ccc(Cl)cc2)C(c2ccncc2)C(C#N)=C(SCC(N)=O)N1 (centres undefined)	30.2%
CS(=O)(=O)N1CCC(C(=O)Nc2ccc3c(c2)OCO3)CC1	19.4%
CCOC(=O)N1CCN(c2ccc(Cl)c(Cl)c2)CC1	68.9% (active)
O=C(Nc1ccc(Br)c(Cl)c1)C1CC1	51% (active)
COc1ccc(CC(C)N2CCN(Cc3ccccc3)CC2)c(OC)c1 (centres undefined)	39.7%
Cn1c2c(c(=O)n(C)c1=O)C(NC(=O)C(C)(C)C)(C(F)(F)F)C(=O)N2 (centres undefined)	40.1%
Cc1ccc2nc(NC(=O)c3ccc4ncsc4c3)sc2c1	12.6%
COC(=O)c1ccc(C(=O)OC)c(NC(=O)CN2CCN(c3ccccc3OC)CC2)c1	49.2%
COc1ccc2nc3oc(C(=O)Nc4ccc(OC)c(OC)c4)cc3cc2c1	36.3%
CNCc1ccccc1Sc1cc(O)ccc1O	24.2%
CCOC(=O)N/N=C/c1ccc(N(CC)CC)cc1O	72.5% (active)
O=[N+]([O-])c1ccc2cn(-c3ccccc3)nc2c1	41.1%
CC(C)N1CCC2(CC1)N=C(c1ccc3c(c1)OCO3)CC(c1cc(Cl)ccc1O)N2 (centres undefined)	74.5% (active)

SMILES	inhibition
CCn1ncc([N+](=O)[O-])c1C(=O)Nc1ccc(C(=O)N2CCCCC2)cc1	43.9%
Cc1ccc(S(=O)(=O)c2nc(C)oc2NCc2ccccc2)cc1	34.9%
COc1ccccc1N1CCN(C(=O)CSc2ncnc3scc(-c4ccccc4)c23)CC1	44.1%
O=[N+]([O-])c1cccc(CNc2ccc3c(c2)CCC3)c1	59.6% (active)
CC(C)N(C)CCOC(=O)c1ccccc1Br	28.4%
Cc1ccc(NC(=O)CNc2ccc(OC(C)C)cc2)cc1	39.6%
O=C(Nc1ccc2c(c1)CCC2)c1ccccc1	71.7% (active)
O=C1C=CC(=O)N1c1ccc(N2CCCCC2)cc1	68.2% (active)
O=C(O)Cn1nc(-c2ccccc2)oc1=O	20.1%
Cc1cc(C)cc(NS(=O)(=O)c2ccc(NC(=S)NC(=O)c3ccc(Br)o3)cc2)c1	43.1%
CCOC(=O)C1CCCCN1Cc1cccc(F)c1 (centres undefined)	27.4%
COC(=O)c1ccc(C(=O)OC)c(NC(=O)COC(=O)C2CCCCC2)c1	35.8%
CCOc1c(Cl)cc(CNCC(C)C)cc1OC	50% (active)
COC(=O)c1ccc(/C=C(\C#N)C(=O)NC(C)c2ccccc2)cc1 (centres undefined)	43.5%
Cc1ccc(CN2CCN(/N=C/c3ccc(C(F)(F)F)cc3)CC2)c(C)c1	50.5% (active)
O=S(=O)(CC12C3C4C5C1C2C(Br)(C43)C51OCCO1)c1ccccc1 (centres undefined)	38.5%
CC(=O)N1CCCc2cc(S(=O)(=O)N3CCc4ccccc4C3)ccc21	45.2%
CC1(C)NC(=O)N(CCCCOc2ccc3ccccc3c2Cl)C1=O	48.8%
Cc1cc(N/N=C/c2ccccc2)nc(NCc2ccccc2)n1	68.2% (active)
COc1ccc(NC(=O)c2ccc(C)cc2)c(OC)c1	36.7%
COc1ccc(/C=C2\COc3ccccc3C2=O)cc1OC	81.6% (active)
COC(=O)c1ccc(NC(=O)C(=O)N2CCCC2)cc1	52.5% (active)
Cc1cccc(C(=O)NCc2ccc(S(N)(=O)=O)cc2)c1[N+](=O)[O-]	30.2%
CCn1c(N2CCN(C(=O)C34CC5CC(CC(C5)C3)C4)CC2)nc2ccccc21	54.5% (active)
Cc1nc2nc3c(cn2n1)C(=O)CCC3	23.6%
Clc1ccc(N2CCN(c3cnc4ccccc4n3)CC2)cc1	29.9%

SMILES	inhibition
O=C(COc1ccc(Cl)cc1)Nc1ccc2c(c1)CCC2	71.5% (active)
O=C(Cn1c(=O)oc2ccccc21)Nc1ccc(Cl)cc1	33.4%
Cc1n[nH]c(C)c1S(=O)(=O)N1CCN(C2CCCCC2)CC1	32.4%
CC(C)C(NS(=O)(=O)c1ccc2c(c1)oc(=O)n2C)C(=O)N1CCN(C2CCCCC2)CC1 (centres undefined)	34.7%
CCCC(=O)c1ccc(-c2ccccc2)cc1	57.2% (active)
Cc1ccc(NC2(C#N)C(=O)Nc3ccccc32)cc1 (centres undefined)	38.2%
Cc1ccc(C(=O)NCCSCc2ccccc2)cc1[N+](=O)[O-]	52.2% (active)
O=C(/C=C\Nc1cccc(F)c1)c1cccs1	47.2%
CCCN(Cc1nc(-c2ccc(Cl)cc2)no1)CC1CCCO1 (centres undefined)	54.2% (active)
COc1cc(/C=C/C(=O)c2ccc(Cl)s2)cc(OC)c1O	63.6% (active)
CCCCNC(=O)Nc1nnc(-c2ccc(Cl)cc2)o1	54.4% (active)
O=C(Nc1ccc2nc3n(c(=O)c2c1)CCCC3)c1cc([N+](=O)[O-])ccc1F	79.8% (active)
O=C(N/N=C/c1ccc2c(c1)OCO2)c1cccs1	68.9% (active)
NC(=O)C1(N2CCCCC2)CCN(Cc2nc(-c3cccs3)no2)CC1	24.1%
COc1ccc(Cc2nnc(SC)[nH]c2=O)cc1	20.1%
COc1ccc(C(=O)C2CCCN(C(=O)Cn3nc(C)cc3C)C2)cc1F (centres undefined)	46.8%
Cc1ccc(C(=O)NCc2ccco2)cc1S(=O)(=O)Nc1cccc(Cl)c1	38.6%
O=C(O)CCCCc1nc2ccccc2s1	32%
CCCCOc1ccc(CSC2=NCCN2)cc1[N+](=O)[O-]	40.1%
O=C(NC1CCCC1)c1ccc(CN2CCOCC2)cc1	45.1%
Cc1cccc(C)c1NC(=O)CSc1nc2ccccc2c(=O)[nH]1	34.6%
CN(C)CCCN(C(=O)CCS(=O)(=O)c1ccccc1)c1nc2cc3c(cc2s1)OCO3	70.2% (active)
NNC(=S)NCc1cccnc1	37.2%
Cc1ccc(S(=O)(=O)N(C)C)cc1NC(=O)Nc1ccccc1F	24.1%
CCOC(=O)N1CCN(CC(O)COc2ccccc2C(C)(C)C)CC1 (centres undefined)	44.2%
O=C(COC(=O)Cc1c(F)cccc1Cl)NCCC1=CCCCC1	61.6% (active)
